Data as given in PubChem BioAssay (EPA / NIEHS).
Active and inactive are the calls of the source. How the source made its calls: active means hit-call score of the fitted dose curve at least 0.9, where 1 is the maximum; inactive means score below 0.9.

Tests used:
[1] = ATG_EGR_CIS: Attagene CIS-FACTORIAL HepG2 Assay for human Early Growth Response 1 (EGR1) (AID 2282938); conditions: HepG2 Attagene CIS-FACTORIAL EGR reporter mRNA; actives raise or lower the signal
In short: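 HepG2 cells transiently transfected with cis-element-driven multiplexed reporter units, dosed for 24 h. EGR1-element reporter mRNA quantified by RT-PCR, 6-FAM labelling, HpaI digestion and capillary electrophoresis; bidirectional fit versus DMSO.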

[2] = ATG_M_19_CIS: Attagene CIS-FACTORIAL HepG2 Assay for M19 Transcription Factor (Internal Marker) (AID 2282939); conditions: HepG2 Attagene CIS-FACTORIAL M19 internal marker reporter; actives raise or lower the signal
In short: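 Signals come from fluorescence of labelled reporter-specific PCR fragments resolved by capillary electrophoresis, following 24 h treatment of HepG2 cells transfected with cis-promoter reporter units; activity was fitted in both directions relative to DMSO.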

[3] = ATG_ERE_CIS: Attagene CIS-FACTORIAL HepG2 Assay for Estrogen Response Element (ERE) (AID 2282940); conditions: HepG2 ERE cis-reporter, Attagene RNA transcript; actives raise or lower the signal
In short: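 Fluorescence of capillary-separated, FAM-labelled reporter cDNA fragments indicates reporter mRNA levels in HepG2 cells exposed to chemicals for 24 h. Transient transfection with cis-regulated units; data fitted in both directions against DMSO.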

[4] = ATG_Ets_CIS: Attagene CIS-FACTORIAL HepG2 Assay for human Erythroblast Transformation Specific (ETS) (AID 2282941); conditions: HepG2 ETS cis-reporter transcription, actives raise or lower the signal
In short: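 Cis-regulated reporter mRNA induction in HepG2 (transient transfection), 24 h exposure, RT-PCR plus capillary electrophoresis detection; DMSO serves as negative control and baseline.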

[5] = biological target: Hepatocyte nuclear factor 3-beta (Homo sapiens) (UniProt Q9Y261); assay: ATG_FoxA2_CIS: Attagene CIS-FACTORIAL HepG2 Assay for human Forkhead box A2 (FOXA2) (AID 2282942); conditions: HepG2 cis-reporter transcription factor activity, 24 h; actives raise or lower the signal
In short: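 HepG2 transiently transfected with a multiplexed cis-promoter reporter library read endogenous FOXA2 activity. After 24 h compound exposure, reporter mRNA was quantified by RT-PCR, HpaI digestion and capillary electrophoresis. Bidirectional fit against DMSO.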

[6] = ATG_FoxO_CIS: Attagene CIS-FACTORIAL HepG2 Assay for human Forkhead box O (FoxO) (AID 2282943); conditions: HepG2 Attagene cis-reporter, FoxO element, mRNA; actives raise or lower the signal
In short: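 HepG2 cells transiently transfected with cis-promoter-driven multiple reporter transcription units; 24 h after chemical dosing, reporter mRNA quantified by RT-PCR, fluorescent primer extension, HpaI digestion and capillary electrophoresis. Bidirectional fitting versus DMSO baseline.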

[7] = ATG_GATA_CIS: Attagene CIS-FACTORIAL HepG2 Assay for human GATA Binding Protein (AID 2282944); conditions: HepG2 GATA cis-element reporter, Attagene multiplex mRNA; actives raise or lower the signal
In short: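 After transfecting HepG2 cells with multiple cis-regulated reporter units, chemicals are dosed for 24 h; isolated RNA undergoes RT-PCR and fluorescent labeling before capillary electrophoresis, with activity expressed against DMSO.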

[8] = ATG_GLI_CIS: Attagene CIS-FACTORIAL HepG2 Assay for human Zinc Finger Protein GLI1 (AID 2282945); conditions: HepG2, Attagene cis-factorial reporter mRNA, GLI element; actives raise or lower the signal
In short: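 HepG2 cells transiently transfected with cis-promoter multiplexed reporter units report endogenous transcription factor activity. After 24 h chemical exposure, reporter mRNA was quantified by RT-PCR, 6-FAM labelling, HpaI digestion and capillary electrophoresis, with bidirectional fitting against DMSO.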

[9] = ATG_GRE_CIS: Attagene CIS-FACTORIAL HepG2 Assay for human Glucocorticoid Response Elements (GRE) (AID 2282947); conditions: HepG2 GRE cis-reporter, Attagene multiplex mRNA; actives raise or lower the signal
In short: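 HepG2, transient cis-reporter transfection, 24 h. Reporter mRNA: RT-PCR then CE, fluorescence. Fit both directions vs DMSO.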

[10] = biological target: Bile acid receptor (Homo sapiens) (UniProt Q96RI1); assay: ATG_IR1_CIS: Attagene CIS-FACTORIAL HepG2 Assay for human Nuclear Receptor Subfamily 1 Group H Member 4 (NR1H4), IR1 submotif (AID 2282946); conditions: IR1 reporter transcription, actives raise or lower the signal
In short: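 Readout: reporter transcript levels by RT-PCR with fluorescent capillary electrophoresis, from HepG2 cells transiently transfected with multiplexed cis-regulated reporters and dosed 24 h. Gain- or loss-of-signal fitted versus DMSO negative control.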

Measured: AC50

Sequence of Bile acid receptor (Homo sapiens) (Q96RI1 whole entry, looked up): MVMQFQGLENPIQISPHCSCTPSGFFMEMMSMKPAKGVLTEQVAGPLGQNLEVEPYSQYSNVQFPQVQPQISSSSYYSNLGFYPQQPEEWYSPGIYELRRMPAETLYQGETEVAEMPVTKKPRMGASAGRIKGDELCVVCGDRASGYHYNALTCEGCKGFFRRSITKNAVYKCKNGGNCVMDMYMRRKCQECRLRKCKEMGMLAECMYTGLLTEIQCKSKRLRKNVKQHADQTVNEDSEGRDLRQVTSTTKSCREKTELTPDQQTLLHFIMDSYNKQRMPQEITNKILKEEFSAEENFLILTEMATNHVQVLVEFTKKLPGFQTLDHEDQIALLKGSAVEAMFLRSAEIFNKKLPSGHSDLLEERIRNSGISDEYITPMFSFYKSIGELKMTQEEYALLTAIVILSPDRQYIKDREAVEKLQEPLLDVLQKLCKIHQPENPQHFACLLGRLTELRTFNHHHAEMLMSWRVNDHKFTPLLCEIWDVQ
Sequence of Hepatocyte nuclear factor 3-beta (Homo sapiens) (Q9Y261 whole entry, looked up): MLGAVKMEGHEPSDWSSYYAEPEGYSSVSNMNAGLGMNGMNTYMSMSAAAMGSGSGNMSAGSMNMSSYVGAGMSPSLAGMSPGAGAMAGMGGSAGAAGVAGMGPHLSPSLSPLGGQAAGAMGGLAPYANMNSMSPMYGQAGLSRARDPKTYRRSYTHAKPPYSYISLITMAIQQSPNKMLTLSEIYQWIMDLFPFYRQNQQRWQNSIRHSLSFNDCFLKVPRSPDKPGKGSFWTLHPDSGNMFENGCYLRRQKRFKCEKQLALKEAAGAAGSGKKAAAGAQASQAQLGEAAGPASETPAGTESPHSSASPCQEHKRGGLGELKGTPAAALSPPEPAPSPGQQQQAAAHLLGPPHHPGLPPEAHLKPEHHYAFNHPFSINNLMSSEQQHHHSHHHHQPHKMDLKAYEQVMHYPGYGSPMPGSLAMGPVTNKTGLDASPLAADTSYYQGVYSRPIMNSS

CCCSP(=S)(OCC)Oc1ccc(Cl)cc1Cl (configuration not stated)
active: [3] 10.3 µM
not listed: [10]
inactive: all other assays above

Oc1cccc(-c2ccccc2)c1
active: [3] 6.35 µM
inactive: all other assays above

O=CCCl
active: [1] 38.4 µM | [6] 26.6 µM | [8] 25.5 µM
not listed: [10]
inactive: all other assays above

COc1ccc([N+](=O)[O-])cc1O
inactive: all assays above

CC(C)(C#N)N=NC(C)(C)C#N
not listed: [10]
inactive: all other assays above

O=[N+]([O-])c1ccc(Nc2ccccc2)cc1
inactive: all assays above

CC(C)(COCC1CO1)COCC1CO1 (configuration not stated)
inactive: all assays above

O=[N+]([O-])c1cc([As](=O)(O)O)ccc1O
not listed: [10]
inactive: all other assays above

CCC[CH2][Sn]([Cl])([Cl])[CH2]CCC
active: [1] 1.24 µM | [3] 0.312 µM | [6] 0.66 µM | [8] 1.54 µM | [10] 1.73 µM
inactive: all other assays above

CCCCCCCCCCCCCCC(Br)C(=O)O (configuration not stated)
active: [1] 146 µM | [2] 183 µM | [5] 62.4 µM | [8] 137 µM
inactive: [3] | [4] | [6] | [10]

COC(=O)c1cc(Oc2ccc(Cl)cc2Cl)ccc1[N+](=O)[O-]
active: [1] 27.2 µM | [3] 39.1 µM
inactive: all other assays above

CCN(N=O)C(N)=O
inactive: all assays above

O=C(Nc1ccc(Br)cc1)c1cc(Br)cc(Br)c1O
active: [1] 52.9 µM | [4] 4.61 µM | [8] 168 µM | [10] 72.3 µM
not listed: [7]
inactive: all other assays above

Nc1nc(N)nc(Cl)n1
not listed: [10]
inactive: all other assays above

CCN(CCO)CCO
not listed: [10]
inactive: all other assays above

CC(C)(c1ccccc1)c1cc(-n2nc3ccccc3n2)c(O)c(C(C)(C)c2ccccc2)c1
not listed: [10]
inactive: all other assays above

Cc1cccc(N=Nc2ccc(N(C)C)cc2)c1
not listed: [10]
inactive: all other assays above

Clc1cc(C(Cl)(Cl)Cl)cnc1Cl
active: [1] 8.77 µM
not listed: [7] | [9]
inactive: all other assays above

O=C(O)c1cc(I)cc(I)c1I
active: [3] 27.8 µM
inactive: all other assays above

O=S(=O)(Oc1ccc(Cl)cc1)c1ccc(Cl)cc1
not listed: [10]
inactive: all other assays above

CCCCOC(=O)COC(=O)c1ccccc1C(=O)OCCCC
not listed: [10]
inactive: all other assays above

CC(=O)C(F)(F)C(F)(F)F
inactive: all assays above

CCCCCCCCCCCCCl
not listed: [10]
inactive: all other assays above

O=[N+]([O-])c1ccc(Cl)c([N+](=O)[O-])c1
active: [1] 6.18 µM
inactive: all other assays above

OC[P+](CO)(CO)CO
not listed: [10]
inactive: all other assays above

CCCSP(=S)(OCC)Oc1ccc(SC)cc1 (configuration not stated)
active: [3] 7.28 µM
not listed: [7] | [9]
inactive: all other assays above

CN(C)CCN(C)C
inactive: all assays above

CC(C)[C@@H](Nc1ccc(C(F)(F)F)cc1Cl)C(=O)OC(C#N)c1cccc(Oc2ccccc2)c1 (some centres not stated)
not listed: [4]
inactive: all other assays above

FC(F)OCC(F)(F)C(F)(F)F
not listed: [4]
inactive: all other assays above

COc1ccccc1N
not listed: [3] | [9] | [10]
inactive: all other assays above

Nc1nc(=S)[nH][nH]1
not listed: [4] | [10]
inactive: all other assays above

c1csc(-c2ccc(-c3cccs3)s2)c1
active: [1] 3.02 µM | [3] 7.65 µM | [5] 4.46 µM
not listed: [4]
inactive: all other assays above

Oc1cc(Cl)c(Cl)cc1Cl
active: [1] 66.6 µM
not listed: [3] | [9] | [10]
inactive: all other assays above

O=C(O)CC(O)(CC(=O)O)C(=O)O
not listed: [3] | [9] | [10]
inactive: all other assays above

CN(C)C(=S)S
not listed: [3] | [9] | [10]
inactive: all other assays above

O=NN1CCCCCC1
not listed: [7]
inactive: all other assays above

O=S(=O)(c1ccc(Cl)cc1)c1cc(Cl)c(Cl)cc1Cl
active: [10] 19.3 µM
not listed: [4]
inactive: all other assays above

C=CC(=O)[O][Sn]([CH2]CCC)([CH2]CCC)[CH2]CCC
active: [1] 0.412 µM | [3] 0.0146 µM | [5] 0.694 µM | [8] 0.602 µM | [10] 0.0956 µM | [9] 0.412 µM
inactive: [2] | [6]

Clc1ccc(C(Cl)(Cl)Cl)cn1
active: [3] 2.86 µM
not listed: [4] | [9]
inactive: all other assays above

Cc1cc(Cl)ccc1OC(C)C(=O)O (configuration not stated)
not listed: [4] | [9] | [10]
inactive: all other assays above

CN(N=O)c1ccc([N+](=O)[O-])cc1
not listed: [3] | [9]
inactive: all other assays above

Fc1cccc(Cl)c1CCl
not listed: [3] | [9]
inactive: all other assays above

O=NN1CCCCCCC1
not listed: [4]
inactive: all other assays above

O=C/C(Cl)=C(/Cl)C(=O)O
active: [1] 145 µM | [6] 132 µM | [10] 46 µM
not listed: [7]
inactive: all other assays above

CC(C)(C)c1cc([N+](=O)[O-])cc(C(C)(C)C)c1O
not listed: [4] | [9]
inactive: all other assays above

CCOC(=O)CC(=O)CCl
active: [1] 32.2 µM | [4] 26.4 µM | [5] 133 µM | [8] 26.1 µM
inactive: [2] | [3] | [6] | [9]

ClCCN1CCOCC1
not listed: [4]
inactive: all other assays above

CNC(=O)O/N=C/C(C)(C)S(C)(=O)=O
not listed: [4] | [10]
inactive: all other assays above

CC(F)(F)CC(F)(F)F
not listed: [4]
inactive: all other assays above

C=C(C)C(=O)OCC(CC)CCCC (configuration not stated)
not listed: [4] | [7] | [10]
inactive: all other assays above

O=[N+]([O-])c1ccccc1O
not listed: [3] | [9] | [10]
inactive: all other assays above

O=[N+]([O-])c1c2ccccc2cc2ccccc12
active: [3] 7.14 µM
not listed: [7] | [10]
inactive: all other assays above

CC(C)(c1ccc(O)c(-c2ccccc2)c1)c1ccc(O)c(-c2ccccc2)c1
active: [1] 5.2 µM
not listed: [4]
inactive: all other assays above
